Assay outcomes as filed in PubChem.
RORgamma inh = ROR gamma (mouse) transcription inhibition; AID 2551; P51450; 5.4% of 310,000 active; Drosophila S2 Gal4-RORgamma UAS-luciferase reporter, 20 h; Potency, µM (doses to about 53.6 µM), for the others: top-dose activity change, negative = inhibition, most hits filed as inhibitors; note: nearly all actives have a fitted effect of over 60% in size
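Read-out: Photinus luciferase luminescence; inhibitors lower reporter signal. Insect Schneider cells with Gal4-ROR gamma fusion under metallothionein promoter, UAS reporter; 700 uM final copper sulfate induction, 20 hr, ambient temperature.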
PLK1 PBD inh = blocks phosphopeptide binding to human PLK1 polo-box domain. AID 720504. P53350. Plk1 PBD binding of FITC phosphopeptide, fluorescence polarization. Potency, µM, without a hit: max response, negative = inhibition, usual class: inhibitors. 2.8% of 360,000 active; note: series mostly up to about 57 µM; nearly all actives have a fitted effect of over 65% in size
Gal4-VP16 FLuc = counter-screen for ROR gamma inhibitors: Gal4-VP16 reporter | Drosophila S2 Gal4-VP16 UAS-luciferase, luminescence, 20 h | Potency, µM (top dose mostly 53.6 µM), without a hit: top-dose activity, negative = inhibition, most hits filed as inhibitors | 3.5% of 310,000 active | AID 2546;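 note: Gal4-VP16 expression switched on by copper sulfate through the metallothionein promoter; nearly all actives have a fitted effect of over 50% in size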
Sfp inh = blocks B. subtilis Sfp PPTase activity. Potency, µM, for inactives: largest response in the series, negative = inhibition, most hits filed as inhibitors. Biochemical Sfp PPTase activity, qHTS. Q9F4F7. 3.5% of 310,000 active;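 note: the enzyme is Sfp with the accession as filed and its product quenches rhodamine fluorescence; 0% = enzyme reaction without inhibitor and -100% = no enzyme wells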
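Step 1, compound plus 15 nM Sfp-PPTase, 15 min, room temperature. Step 2, add rhodamine-CoA (5 uM) and BHQ-2-YbbR (12.5 uM). Step 3, read 525/598 nm fluorescence at 0 and 30 min.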
ALDH1A1 inh = inhibitors of human aldehyde dehydrogenase 1A1 | P00352 | Purified ALDH1A1, NADH fluorescence, propionaldehyde substrate | Potency, µM (series often up to 75.3 µM), inactives show at the highest dose activity, negative = inhibition, actives largely listed as inhibitors | 7.3% of 220,000 active | AID 1030; active = well fitted inhibition curve with a large enough effect, not every such curve was filed as active; inconclusive = small, poorly fitted or top-dose-only effect, or another doubt; inactive = no such curve, though single readings can be large or run the other way;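 note: plate controls were no enzyme wells and a reference inhibitor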
Target sequence (P00352 whole entry, looked up): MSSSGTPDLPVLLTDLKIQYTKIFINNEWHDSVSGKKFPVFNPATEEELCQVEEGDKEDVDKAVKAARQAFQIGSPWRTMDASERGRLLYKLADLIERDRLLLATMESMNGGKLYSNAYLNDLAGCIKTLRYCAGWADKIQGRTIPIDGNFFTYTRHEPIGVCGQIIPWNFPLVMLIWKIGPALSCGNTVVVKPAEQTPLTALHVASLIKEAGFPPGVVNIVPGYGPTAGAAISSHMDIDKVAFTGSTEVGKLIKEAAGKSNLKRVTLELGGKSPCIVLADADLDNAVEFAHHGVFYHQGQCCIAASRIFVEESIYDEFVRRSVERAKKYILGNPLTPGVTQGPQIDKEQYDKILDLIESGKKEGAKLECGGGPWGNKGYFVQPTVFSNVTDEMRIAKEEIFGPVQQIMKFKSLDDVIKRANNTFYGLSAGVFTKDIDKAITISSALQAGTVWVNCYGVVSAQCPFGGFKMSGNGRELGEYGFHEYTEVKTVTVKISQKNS
* hit, by the source's call; ? = inconclusive; / = no result given; [ ] = remark or other dose. Sampled rows, rich in hits. Any-hit rate of the full collection: about 12%. Unless noted, calls come from the whole dose curve; as a rule, active = well fitted curve in the direction sought with a large enough effect; inconclusive = small, poorly fitted or top-dose-only effect, or another doubt; inactive = no such curve, though single readings can be large; an effect the other way counts as inactive or inconclusive. Unless noted, % is set by controls: 0 for no effect and ±100 for the full control effect; potency is the fitted concentration of half-maximal effect.

SMILES | RORgamma inh | PLK1 PBD inh | Gal4-VP16 FLuc | Sfp inh | ALDH1A1 inh
CC(C)(C)C(=O)Nc1cccc(-c2nc3ccccc3[nH]2)c1 | 43% | -3% | 4% | ? | -8%
O=C(Nc1ccccc1C(=O)Nc1nnc(C(F)(F)F)s1)c1ccccc1Cl | ? | 27µM* | 16µM* | 12% | ?
CSc1ccc(-c2ccc3c(c2)c(Sc2ccccc2)c(-c2ccccc2)n3C)cc1 | / | -22% | / | / | /
CNC(=O)c1[nH]cnc1C(=O)Nc1ccccc1C | 11µM* | -1% | 7.9µM* | -12% | -8%
CCN(Cc1ccccc1)C(=O)C1CCN(Cc2ccc(SC)cc2)CC1 | 1% | 3% | 5% | 8% | -3%
Nc1[nH]c(=S)[nH]c(=O)c1N=Nc1c(Br)cc(S(N)(=O)=O)cc1Br | / | / | / | / | -1%[13.5 µM]
CCOC(=O)C1=C(C)NC(=S)NC1/C=C/c1ccccc1 (centres undefined) | 1.8µM* | -14% | 2µM* | -6% | 0%
CCCCN1C(=O)C(CC(=O)NCCCN(C)C)CC(C(=O)N2CCOCC2)=C1C (centres undefined) | / | -3% | / | / | /
COc1ccccc1-n1cnnc1SCC(=O)Nc1cccc(S(=O)(=O)N2CCCCC2)c1 | ? | / | ? | 0% | 0.63µM*
CCc1cc2c(Sc3nc4ccccc4s3)ncnc2s1 | 8.9µM* | -9% | ? | -4% | 20µM*
Cc1ccnc(NC(=O)c2sc3ccccc3c2Cl)c1 | 0.28µM* | -10% | 1.4µM* | 8% | 8%
Cc1ccc(-n2ncc(C(=O)N3CCc4ccccc4C3)c2NC(=O)c2ccco2)cc1C | -94% | -7% | ? | -62% | 1µM*
CCCCCCCCCCCCCCCC(=O)NCCCC(=O)O | 38% | / | -11% | 27% | 6%
COc1ccc(S(=O)(=O)N2CCN(C(=O)/C=C/c3ccco3)CC2)cc1 | / | -15% | / | / | /
CO/N=C1/c2cc(OC)ccc2O[C@@H](c2cccc(OC)c2)[C@H]1O | ? | / | -24%[10 µM] | 0% | ?
Cc1cccc(CNC(=O)c2ccccc2NC(=O)C2=CSCCO2)c1 | 6% | ? | 1% | 5% | /
C=C1[C@@H]2CC[C@H](C2)C1(C)C | 11% | / | -4% | 23% | /
Cc1cc(Cl)cc2sc(=S)[nH]c12 | / | 13µM* | / | / | /
Cn1c(=O)[nH]c(=O)c2c1[nH]c(=S)n2CCCc1ccccc1 | -35% | 30µM* | -8% | 14µM* | /
O=C(C1CC1)N1CCc2cc(S(=O)(=O)NCCCN3CCCCC3)ccc21 | -19% | 1% | -7% | 10% | /
Cc1ccc(-c2cc(C(=O)NCc3ccccn3)c3ccccc3n2)cc1C | ? | 24µM* | -29% | ? | ?
COCCNC(=O)C(c1ccc(C)cc1)N(C(=O)CCC(=O)Nc1ccccn1)C1CCCCC1 (centres undefined) | -5% | 0% | 4% | 17% | /
COc1cc(/C=N/N=C2/NC(=O)C(Cc3ccccc3)S2)ccc1O (centres undefined) | 14µM* | -2% | ? | 21% | 3%
COC(=O)C1=C(C(=O)OC)[C@@H]2Nc3ccccc3[C@@]23C[C@@H](C(=O)OC)N=C3N1 | 0% | -13% | -12% | 1% | 13%[13.5 µM]
CCCCC(CC(O)COCC(C)C)C(=O)NNC(=S)Nc1ccccc1 (centres undefined) | -21% | -10% | -5% | 7% | 10µM*
SMILES | RORgamma inh | PLK1 PBD inh | Gal4-VP16 FLuc | Sfp inh | ALDH1A1 inh
CCOc1cccc(-c2c(C(=O)N/N=C/c3ccc(C)o3)nnn2-c2nonc2N)c1 | 10µM* | ? | ? | -11% | /
Cc1cc(C(=S)N2CCOCC2)c(C)n1-c1ccc(Cl)cc1 | 11% | ? | -2% | -9% | 22µM*
Cc1ccc(/C=C2\SC(=S)N(CCCC(=O)NNC(=O)c3ccccc3O)C2=O)cc1 | 1.6µM* | 1% | 2.8µM* | 5% | /
CCOc1ccc(-c2cc(C(=O)Nc3cc(OC)c(OC)c(OC)c3)[nH]n2)c(C)c1 | / | 4% | / | / | /
N#C/C(=N\Nc1ccc(Cl)cc1)C(N)=S | 4.5µM* | -17% | 6.3µM* | -13% | /
O=C(CCSc1ccccc1)N1CCN(C(=O)c2ccco2)CC1 | 10% | -8% | -14% | -16% | 22µM*
Nc1cc(N)cc(C(=O)c2ccccc2)c1 | / | -1% | / | / | /
O=C(Nc1ccc(O)cc1)N1CCOCC1 | 3% | 3% | -7% | 5% | /
Nc1nnnn1/N=C/c1cc(Cl)cc(Cl)c1O | -34%[1.91 µM] | 12µM* | -5% | -9% | /
CCc1ccc2[nH]c(=O)c(C(c3nnnn3CC3CCCO3)N3CCN4CCCC4C3)cc2c1 (centres undefined) | 0% | -8% | 0% | 35µM* | ?
Cc1ccc(C(=O)c2cc(C)sc2N)cc1 | -1% | -17% | 2% | -25% | -21%
COc1ccc(-c2nsc(SCC(=O)NCC3CCCO3)n2)cc1 (centres undefined) | 32% | -11% | -1% | -1% | 25µM*
Cc1c(-c2n[nH]c(=S)n2-c2ccc(Br)cc2)nnn1-c1ccc(Cl)cc1 | -10% | -14% | 6%[10 µM] | -14% | 11%
Cc1cccc(OCC(=O)NCc2ccccc2)c1 | 44% | -11% | 30% | 8% | /
CC1(C(=O)NS(=O)(=O)c2cccc(OC(F)F)c2)CCN1C(=O)C1CCCCC1 (centres undefined) | / | -2% | / | / | /
CN1CCN(c2ccccc2NC(=O)c2ccc(-c3ccc(Cl)cc3Cl)o2)CC1 | -23% | 2% | -18% | 56µM* | ?
O=C(Nc1nnc(-c2ccccc2)s1)c1ccccc1F | 13µM* | -13% | 1% | 6% | /
Cc1ccc(-c2nc3[nH]c(=O)cc(NC(=O)c4cccs4)n3n2)cc1 | 13% | -13% | 0% | 9% | /
O=C(c1ccc(Cl)c(S(=O)(=O)N2CCCCC2)c1)N1CCN(c2ccccc2)CC1 | 21% | -4% | -6% | 6% | /
COC(=O)c1nn(-c2ccccc2)c(Cl)c1/C=N/OCc1c(Cl)cccc1Cl | / | -13% | / | / | /
COC(=O)N1CCc2c(sc(NC(=O)C3COc4ccccc4O3)c2C(N)=O)C1 (centres undefined) | / | 11µM* | / | / | /
COc1ccc(OC)c(-n2c(-c3cccc(O)c3)n[nH]c2=S)c1 | -22%[0.365 µM] | 27µM* | / | 25µM* | 10µM*
